Data on 1 sequence can be found in publication PMC7862700, “An all-to-all approach to the identification of sequence-specific readers for epigenetic DNA modifications on cytosine”.

What all share (assay): DAPPL (digital affinity profiling via proximity ligation, sequencing); 10 mM Tris-HCl pH 7.5, 50 mM NaCl, 1 mM DTT, 4% glycerol, room temperature, 30 min; GST-TFs on glutathione beads, 16-mer random dsDNA library, 0.1% formaldehyde crosslink after washing; high values mean tight binding
For one assay, the target named is T1, FLI1 (Homo sapiens, UniProt Q01543 1-452).
T1 sequence: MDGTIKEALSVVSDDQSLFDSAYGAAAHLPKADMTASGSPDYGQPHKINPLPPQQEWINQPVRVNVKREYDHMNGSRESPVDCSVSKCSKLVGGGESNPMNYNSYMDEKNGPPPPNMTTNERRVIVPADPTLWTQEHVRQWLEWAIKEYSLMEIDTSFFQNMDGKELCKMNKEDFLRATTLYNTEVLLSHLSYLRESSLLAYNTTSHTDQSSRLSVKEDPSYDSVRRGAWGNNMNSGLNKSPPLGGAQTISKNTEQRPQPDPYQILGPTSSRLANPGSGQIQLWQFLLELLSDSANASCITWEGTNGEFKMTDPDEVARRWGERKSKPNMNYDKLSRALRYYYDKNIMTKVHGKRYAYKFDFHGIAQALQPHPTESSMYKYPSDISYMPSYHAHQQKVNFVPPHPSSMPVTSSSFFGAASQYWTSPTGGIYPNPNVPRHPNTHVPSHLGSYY
As to conditions: protein: recombinant; tags: N-terminal GST; dsDNA, one strand shown. The method in brief:
(§1)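 In yeast, human transcription factors were expressed with a GST fusion, then pulled down on glutathione beads and given DNA barcodes. Pooled with a tag-only sample, they were exposed to 200 nmole of a 16-mer random double-stranded DNA library (Tris/NaCl/DTT/glycerol buffer, room temperature, 30 min), washed, crosslinked with 0.1% formaldehyde, proximity-ligated using BsaI/T4 ligase for 1 h at 37 °C, PCR-amplified and read on an Illumina NextSeq500. Each hexamer's frequency of reads for a factor, divided by the matching frequency for the tag-only sample, gives the binding signal.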

The next assay has as its target T2, ELK1 (Homo sapiens, UniProt P19419 1-428).
T2 sequence: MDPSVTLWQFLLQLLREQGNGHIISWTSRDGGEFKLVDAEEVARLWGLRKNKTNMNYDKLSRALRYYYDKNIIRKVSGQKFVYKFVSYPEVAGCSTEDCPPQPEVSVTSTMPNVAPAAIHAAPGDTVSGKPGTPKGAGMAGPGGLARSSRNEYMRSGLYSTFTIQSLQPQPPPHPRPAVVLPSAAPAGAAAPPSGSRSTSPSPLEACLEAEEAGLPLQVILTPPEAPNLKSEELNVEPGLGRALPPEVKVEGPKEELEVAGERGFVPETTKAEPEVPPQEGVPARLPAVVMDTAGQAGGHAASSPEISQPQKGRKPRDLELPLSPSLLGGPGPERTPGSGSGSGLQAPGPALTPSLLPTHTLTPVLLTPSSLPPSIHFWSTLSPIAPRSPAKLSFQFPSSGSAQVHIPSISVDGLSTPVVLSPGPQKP
As to conditions: protein: recombinant; tags: N-terminal GST; dsDNA, one strand shown. The method in brief:
as §1

The target in the next assay is T3, GABPA (Homo sapiens, UniProt Q06546 1-454).
T3 sequence: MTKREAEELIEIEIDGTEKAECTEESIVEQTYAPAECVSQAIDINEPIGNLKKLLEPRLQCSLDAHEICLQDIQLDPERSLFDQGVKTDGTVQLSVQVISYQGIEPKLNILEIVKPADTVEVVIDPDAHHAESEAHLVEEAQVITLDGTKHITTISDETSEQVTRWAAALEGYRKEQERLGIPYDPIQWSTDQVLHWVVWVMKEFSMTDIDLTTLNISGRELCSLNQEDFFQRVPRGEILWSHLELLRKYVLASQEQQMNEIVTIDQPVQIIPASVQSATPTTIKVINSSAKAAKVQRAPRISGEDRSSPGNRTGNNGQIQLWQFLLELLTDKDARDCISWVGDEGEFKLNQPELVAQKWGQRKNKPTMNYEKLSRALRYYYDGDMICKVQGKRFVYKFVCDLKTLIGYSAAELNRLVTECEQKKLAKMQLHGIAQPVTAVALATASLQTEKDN
As to conditions: protein: recombinant; tags: N-terminal GST; dsDNA, one strand shown. The method in brief:
as §1

The target of another assay is T4, ERG (Homo sapiens, UniProt P11308 1-479).
T4 sequence: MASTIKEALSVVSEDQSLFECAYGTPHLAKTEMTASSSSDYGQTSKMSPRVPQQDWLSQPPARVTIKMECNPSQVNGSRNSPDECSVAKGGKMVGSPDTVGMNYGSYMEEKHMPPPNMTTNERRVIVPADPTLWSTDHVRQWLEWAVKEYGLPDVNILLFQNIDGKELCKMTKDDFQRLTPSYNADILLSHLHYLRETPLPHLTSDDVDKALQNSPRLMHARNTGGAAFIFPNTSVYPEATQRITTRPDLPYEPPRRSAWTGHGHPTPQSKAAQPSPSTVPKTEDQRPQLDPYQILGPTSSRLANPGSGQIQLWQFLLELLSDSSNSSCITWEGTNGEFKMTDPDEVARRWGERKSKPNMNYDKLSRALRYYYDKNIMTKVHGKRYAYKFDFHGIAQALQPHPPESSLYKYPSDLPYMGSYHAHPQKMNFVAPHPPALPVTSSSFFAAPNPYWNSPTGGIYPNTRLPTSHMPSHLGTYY
As to conditions: protein: recombinant; tags: N-terminal GST; dsDNA, one strand shown. In outline: as §1

The next assay addresses ELF1 (Homo sapiens, UniProt P32519 1-619). As to conditions: protein: recombinant; tags: N-terminal GST; dsDNA, one strand shown. The method in brief:
as §1

The target in another assay is T5, EHF (Homo sapiens, UniProt Q9NZC4 1-300).
T5 sequence: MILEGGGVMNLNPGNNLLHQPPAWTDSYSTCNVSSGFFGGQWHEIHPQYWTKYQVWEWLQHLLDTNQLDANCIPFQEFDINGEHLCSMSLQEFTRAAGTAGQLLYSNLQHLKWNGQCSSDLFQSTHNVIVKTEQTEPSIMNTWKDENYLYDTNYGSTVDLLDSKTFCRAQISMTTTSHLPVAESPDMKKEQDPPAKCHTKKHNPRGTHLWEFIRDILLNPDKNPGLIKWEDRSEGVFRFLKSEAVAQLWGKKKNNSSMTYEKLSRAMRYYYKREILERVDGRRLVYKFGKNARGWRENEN
As to conditions: protein: recombinant; tags: N-terminal GST; dsDNA, one strand shown. The method in brief: as §1

The target in the next assay is SPI1 (Homo sapiens, UniProt P17947 1-270). As to conditions: protein: recombinant; tags: N-terminal GST; dsDNA, one strand shown. The method in brief: as §1
The target in a further assay is SPIB (Homo sapiens, UniProt Q01892 1-262). As to conditions: protein: recombinant; tags: N-terminal GST; dsDNA, one strand shown. The method in brief: as §1
Chain of SPIB (Q01892 whole entry): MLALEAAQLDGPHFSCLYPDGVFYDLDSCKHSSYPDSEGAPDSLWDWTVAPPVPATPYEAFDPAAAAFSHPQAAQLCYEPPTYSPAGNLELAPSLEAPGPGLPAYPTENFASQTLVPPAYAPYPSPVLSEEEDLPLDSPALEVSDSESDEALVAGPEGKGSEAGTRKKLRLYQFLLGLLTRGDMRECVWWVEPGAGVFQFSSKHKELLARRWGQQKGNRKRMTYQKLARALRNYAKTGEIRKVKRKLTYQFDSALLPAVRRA
A further assay has as its target T6, ELK3 (Homo sapiens, UniProt P41970 1-407).
T6 sequence: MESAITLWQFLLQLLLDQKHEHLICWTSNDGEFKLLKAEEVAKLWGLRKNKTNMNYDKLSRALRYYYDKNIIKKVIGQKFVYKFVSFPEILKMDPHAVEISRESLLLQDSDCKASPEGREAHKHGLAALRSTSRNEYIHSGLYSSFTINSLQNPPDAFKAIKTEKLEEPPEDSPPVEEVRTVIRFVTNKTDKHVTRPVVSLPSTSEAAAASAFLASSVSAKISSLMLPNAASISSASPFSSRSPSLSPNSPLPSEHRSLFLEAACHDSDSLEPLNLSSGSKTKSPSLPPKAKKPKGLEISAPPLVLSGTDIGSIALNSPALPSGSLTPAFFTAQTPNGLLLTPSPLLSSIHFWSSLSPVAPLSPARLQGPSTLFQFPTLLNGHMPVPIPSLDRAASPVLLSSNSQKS
As to conditions: protein: recombinant; tags: N-terminal GST; dsDNA, one strand shown. The method in brief:
as §1

In a further assay the target is T7, FEV (Homo sapiens, UniProt Q99581 1-238).
T7 sequence: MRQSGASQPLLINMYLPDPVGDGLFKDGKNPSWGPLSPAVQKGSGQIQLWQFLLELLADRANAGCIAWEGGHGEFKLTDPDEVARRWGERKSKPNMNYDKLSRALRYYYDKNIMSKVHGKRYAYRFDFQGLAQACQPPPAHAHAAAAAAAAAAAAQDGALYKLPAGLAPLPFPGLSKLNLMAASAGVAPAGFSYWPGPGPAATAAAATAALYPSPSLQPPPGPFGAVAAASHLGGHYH
As to conditions: protein: recombinant; tags: N-terminal GST; dsDNA, one strand shown. In outline:
as §1

A further assay has as its target ETV5 (Homo sapiens, UniProt P41161 1-510). As to conditions: protein: recombinant; tags: N-terminal GST; dsDNA, one strand shown. The method in brief: as §1
In another assay the target is HSF1 (Homo sapiens, UniProt Q00613 1-529). As to conditions: protein: recombinant; tags: N-terminal GST; chain copies: 3; dsDNA, one strand shown. In outline:
as §1

The next assay concerns the target T8, SPIC (Homo sapiens, UniProt Q8N5J4 1-248).
T8 sequence: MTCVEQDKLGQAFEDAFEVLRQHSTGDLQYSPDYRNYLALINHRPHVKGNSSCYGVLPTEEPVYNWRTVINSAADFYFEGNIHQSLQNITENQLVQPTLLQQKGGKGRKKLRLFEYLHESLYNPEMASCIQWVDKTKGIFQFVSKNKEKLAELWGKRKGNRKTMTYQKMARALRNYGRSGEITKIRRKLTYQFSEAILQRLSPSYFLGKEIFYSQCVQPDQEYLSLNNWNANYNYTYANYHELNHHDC
As to conditions: protein: recombinant; tags: N-terminal GST; dsDNA, one strand shown. In outline: as §1

A further assay concerns the target ELF4 (Homo sapiens, UniProt Q99607 1-663). As to conditions: protein: recombinant; tags: N-terminal GST; dsDNA, one strand shown. The method in brief:
as §1

The target in a further assay is T9, ELK4 (Homo sapiens, UniProt P28324-2 1-405).
T9 sequence: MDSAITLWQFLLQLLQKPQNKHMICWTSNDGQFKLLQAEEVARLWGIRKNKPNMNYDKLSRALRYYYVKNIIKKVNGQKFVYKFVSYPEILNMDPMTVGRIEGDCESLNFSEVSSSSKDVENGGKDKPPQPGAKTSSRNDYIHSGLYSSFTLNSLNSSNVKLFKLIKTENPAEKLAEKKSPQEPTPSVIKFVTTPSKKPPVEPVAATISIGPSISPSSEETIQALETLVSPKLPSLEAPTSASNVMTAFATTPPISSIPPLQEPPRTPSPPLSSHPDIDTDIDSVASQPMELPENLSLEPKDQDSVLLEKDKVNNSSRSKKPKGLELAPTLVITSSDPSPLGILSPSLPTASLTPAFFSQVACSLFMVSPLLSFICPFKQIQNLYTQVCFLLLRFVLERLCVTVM
As to conditions: protein: recombinant; tags: N-terminal GST; dsDNA, one strand shown. In outline:
as §1

The next assay addresses T10, ETV2 (Homo sapiens, UniProt O00321 1-342).
T10 sequence: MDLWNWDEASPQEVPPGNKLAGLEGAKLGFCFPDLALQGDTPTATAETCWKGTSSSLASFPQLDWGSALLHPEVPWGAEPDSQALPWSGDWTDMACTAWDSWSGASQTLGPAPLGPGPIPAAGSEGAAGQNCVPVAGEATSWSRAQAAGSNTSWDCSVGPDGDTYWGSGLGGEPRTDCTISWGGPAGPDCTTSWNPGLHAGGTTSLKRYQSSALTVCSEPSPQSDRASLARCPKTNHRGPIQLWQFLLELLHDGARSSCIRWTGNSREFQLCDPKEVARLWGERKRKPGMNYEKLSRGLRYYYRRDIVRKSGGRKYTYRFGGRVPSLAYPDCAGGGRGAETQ
As to conditions: protein: recombinant; tags: N-terminal GST; dsDNA, one strand shown. The method in brief: as §1

A further assay deals with T11, ELF3 (Homo sapiens, UniProt P78545 1-371).
T11 sequence: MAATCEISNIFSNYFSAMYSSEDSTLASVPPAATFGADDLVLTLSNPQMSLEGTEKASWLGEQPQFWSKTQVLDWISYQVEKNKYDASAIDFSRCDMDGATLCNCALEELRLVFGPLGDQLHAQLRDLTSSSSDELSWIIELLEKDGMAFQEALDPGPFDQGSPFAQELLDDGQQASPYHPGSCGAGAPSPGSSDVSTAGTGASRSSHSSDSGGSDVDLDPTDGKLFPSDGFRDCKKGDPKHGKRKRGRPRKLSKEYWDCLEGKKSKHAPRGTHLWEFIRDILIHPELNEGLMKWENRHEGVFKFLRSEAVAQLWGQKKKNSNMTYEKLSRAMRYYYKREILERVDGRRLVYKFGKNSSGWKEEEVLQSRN
As to conditions: protein: recombinant; tags: N-terminal GST; dsDNA, one strand shown. The method in brief:
as §1

For a further assay, the target named is CRX (Homo sapiens, UniProt O43186 1-299). As to conditions: protein: recombinant; tags: N-terminal GST; dsDNA, one strand shown. In outline:
as §1

Another assay addresses ETV1 (Homo sapiens, UniProt P50549 1-477). As to conditions: protein: recombinant; tags: N-terminal GST; dsDNA, one strand shown. In outline:
as §1

Chain of ELF1 (P32519 whole entry): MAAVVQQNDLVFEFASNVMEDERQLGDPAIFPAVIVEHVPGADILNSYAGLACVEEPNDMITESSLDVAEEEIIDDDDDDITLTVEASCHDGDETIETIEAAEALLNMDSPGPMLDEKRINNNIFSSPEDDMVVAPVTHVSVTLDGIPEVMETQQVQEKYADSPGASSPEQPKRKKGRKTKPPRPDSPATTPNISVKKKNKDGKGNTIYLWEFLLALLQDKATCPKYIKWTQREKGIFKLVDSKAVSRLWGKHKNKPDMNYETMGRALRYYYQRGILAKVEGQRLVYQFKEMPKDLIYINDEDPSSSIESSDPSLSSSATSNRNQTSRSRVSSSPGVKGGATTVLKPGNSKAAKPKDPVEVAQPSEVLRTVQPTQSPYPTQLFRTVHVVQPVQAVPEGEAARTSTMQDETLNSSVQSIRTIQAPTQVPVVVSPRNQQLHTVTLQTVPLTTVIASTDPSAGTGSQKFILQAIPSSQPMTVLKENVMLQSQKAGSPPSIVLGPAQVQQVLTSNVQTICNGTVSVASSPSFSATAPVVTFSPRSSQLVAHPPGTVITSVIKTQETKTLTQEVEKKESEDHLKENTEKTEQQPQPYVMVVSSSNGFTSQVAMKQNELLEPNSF
Chain of ETV5 (P41161 whole entry): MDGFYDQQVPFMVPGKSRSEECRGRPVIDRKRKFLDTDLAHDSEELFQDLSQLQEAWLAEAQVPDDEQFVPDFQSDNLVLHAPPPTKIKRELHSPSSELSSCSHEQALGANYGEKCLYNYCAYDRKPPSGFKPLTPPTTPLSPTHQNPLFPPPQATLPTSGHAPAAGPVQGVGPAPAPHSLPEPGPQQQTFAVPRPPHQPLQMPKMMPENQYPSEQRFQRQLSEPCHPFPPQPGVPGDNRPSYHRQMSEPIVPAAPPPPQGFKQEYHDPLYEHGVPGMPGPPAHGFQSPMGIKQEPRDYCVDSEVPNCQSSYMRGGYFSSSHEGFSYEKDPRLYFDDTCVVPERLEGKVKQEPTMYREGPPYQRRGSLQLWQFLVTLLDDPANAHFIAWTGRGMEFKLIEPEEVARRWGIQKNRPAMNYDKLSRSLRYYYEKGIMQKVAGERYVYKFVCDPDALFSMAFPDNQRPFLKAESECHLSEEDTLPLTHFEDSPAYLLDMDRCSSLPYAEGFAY
Chain of ELF4 (Q99607 whole entry): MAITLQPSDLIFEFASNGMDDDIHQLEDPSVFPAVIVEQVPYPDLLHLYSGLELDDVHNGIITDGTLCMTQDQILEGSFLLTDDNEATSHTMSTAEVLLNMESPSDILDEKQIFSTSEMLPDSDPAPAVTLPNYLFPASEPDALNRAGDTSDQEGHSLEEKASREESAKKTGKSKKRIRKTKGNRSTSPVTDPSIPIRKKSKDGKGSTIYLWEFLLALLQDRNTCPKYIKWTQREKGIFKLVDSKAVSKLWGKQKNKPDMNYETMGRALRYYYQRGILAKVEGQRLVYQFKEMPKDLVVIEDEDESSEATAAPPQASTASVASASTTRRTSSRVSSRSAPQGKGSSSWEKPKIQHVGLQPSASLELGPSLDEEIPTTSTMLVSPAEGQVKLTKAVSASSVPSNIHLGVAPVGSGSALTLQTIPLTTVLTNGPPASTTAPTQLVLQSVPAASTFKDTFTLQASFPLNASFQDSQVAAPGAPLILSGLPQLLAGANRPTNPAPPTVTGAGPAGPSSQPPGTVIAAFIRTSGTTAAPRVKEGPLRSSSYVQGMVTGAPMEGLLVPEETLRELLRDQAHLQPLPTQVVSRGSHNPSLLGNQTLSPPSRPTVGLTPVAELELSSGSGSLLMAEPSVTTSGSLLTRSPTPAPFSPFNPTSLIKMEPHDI
Chain of ETV1 (P50549 whole entry): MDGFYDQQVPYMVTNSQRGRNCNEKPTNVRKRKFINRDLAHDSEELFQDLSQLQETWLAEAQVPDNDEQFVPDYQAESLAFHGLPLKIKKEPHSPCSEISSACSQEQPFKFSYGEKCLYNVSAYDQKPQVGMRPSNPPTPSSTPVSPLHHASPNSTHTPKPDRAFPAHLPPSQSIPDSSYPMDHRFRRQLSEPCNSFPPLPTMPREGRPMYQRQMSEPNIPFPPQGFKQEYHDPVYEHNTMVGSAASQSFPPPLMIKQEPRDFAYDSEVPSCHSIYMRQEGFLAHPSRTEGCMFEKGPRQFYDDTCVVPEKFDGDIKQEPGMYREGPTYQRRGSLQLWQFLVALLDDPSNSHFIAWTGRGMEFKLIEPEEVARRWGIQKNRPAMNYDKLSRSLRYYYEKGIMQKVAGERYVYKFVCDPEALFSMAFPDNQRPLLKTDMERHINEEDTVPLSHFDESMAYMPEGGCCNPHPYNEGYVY
Chain of HSF1 (Q00613 whole entry): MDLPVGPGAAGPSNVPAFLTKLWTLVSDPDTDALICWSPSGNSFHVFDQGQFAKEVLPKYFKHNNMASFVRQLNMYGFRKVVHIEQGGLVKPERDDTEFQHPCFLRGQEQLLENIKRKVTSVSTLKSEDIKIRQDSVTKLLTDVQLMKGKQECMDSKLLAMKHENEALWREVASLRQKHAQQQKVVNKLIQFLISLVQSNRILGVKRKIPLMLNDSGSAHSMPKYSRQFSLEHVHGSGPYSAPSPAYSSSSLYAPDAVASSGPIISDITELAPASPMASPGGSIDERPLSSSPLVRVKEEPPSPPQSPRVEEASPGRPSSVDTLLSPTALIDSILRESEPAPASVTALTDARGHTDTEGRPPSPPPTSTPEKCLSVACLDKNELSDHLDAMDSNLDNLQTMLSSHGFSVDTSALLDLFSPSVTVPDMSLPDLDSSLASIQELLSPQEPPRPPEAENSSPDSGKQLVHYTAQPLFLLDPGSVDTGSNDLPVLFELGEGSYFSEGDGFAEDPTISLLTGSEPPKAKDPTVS
Chain of CRX (O43186 whole entry): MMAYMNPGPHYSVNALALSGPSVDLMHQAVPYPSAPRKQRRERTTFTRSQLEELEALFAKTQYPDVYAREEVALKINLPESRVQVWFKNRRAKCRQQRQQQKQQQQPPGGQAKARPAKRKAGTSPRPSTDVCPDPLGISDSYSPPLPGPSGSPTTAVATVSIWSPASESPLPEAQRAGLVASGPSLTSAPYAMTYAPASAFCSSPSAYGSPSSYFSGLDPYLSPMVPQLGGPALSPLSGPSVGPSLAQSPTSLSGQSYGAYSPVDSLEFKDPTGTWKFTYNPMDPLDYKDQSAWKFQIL

As to TCCTCT, the binding signal with FLI1 was 1.58 fold enrichment (6-mer frequency, TF over GST control); in the assay with ELK1 it was 1.57 fold enrichment (6-mer frequency, TF over GST control); with GABPA it was 1.57 fold enrichment (6-mer frequency, TF over GST control); with ERG, 1.7 fold enrichment (6-mer frequency, TF over GST control); with ELF1 it was 1.64 fold enrichment (6-mer frequency, TF over GST control); with EHF it was 1.7 fold enrichment (6-mer frequency, TF over GST control). For the same sequence, the binding signal with SPI1 is 2.95 fold enrichment (6-mer frequency, TF over GST control); in the assay with SPIB, 1.72 fold enrichment (6-mer frequency, TF over GST control); with ELK3 it was 1.6 fold enrichment (6-mer frequency, TF over GST control); in the assay with FEV it was 1.63 fold enrichment (6-mer frequency, TF over GST control); with ETV5, 1.64 fold enrichment (6-mer frequency, TF over GST control); with HSF1, 1.51 fold enrichment (6-mer frequency, TF over GST control). For the same sequence, the binding signal with SPIC is 1.67 fold enrichment (6-mer frequency, TF over GST control); in the assay with ELF4, 1.69 fold enrichment (6-mer frequency, TF over GST control); with ELK4, 1.53 fold enrichment (6-mer frequency, TF over GST control); in the assay with ETV2, 1.68 fold enrichment (6-mer frequency, TF over GST control); with ELF3, 1.66 fold enrichment (6-mer frequency, TF over GST control); in the assay with CRX it was 1.79 fold enrichment (6-mer frequency, TF over GST control). Besides, the binding signal in the assay with ETV1 was 1.74 fold enrichment (6-mer frequency, TF over GST control).
